The panel holds about 83,000 compounds, 20% with a hit somewhere; the sample as a whole holds those more often.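 Cells were grown in 96-well plates and exposed to the test compound at a single concentration for 48 hours; results are reported as percent growth, with values below 10 considered active.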 Calls of active or inactive are those of the source.
Key:
Experiment in all cases: NCI-60 one-dose screen, 48 h (100 = growth as untreated, 0 = no growth, -100 = all killed)
Details in all cases: 10 µM unless noted
[1] = test system: NCI-H23 lung
[2] = test system: NCI-H226 lung
[3] = test system: NCI-H322M lung
[4] = test system: HOP-62 NSCLC
[5] = test system: NCI-H460 lung
[6] = test system: HOP-92 NSCLC
[7] = test system: NCI-H522 lung
[8] = test system: A549/ATCC NSCLC
[9] = test system: 786-0 renal
[10] = test system: COLO 205 colon

Measured: growth

C/C(=N/N)c1nnn(-c2ccc(Br)cc2)c1C
inactive: [1] 99.6% | [2] 91.5% | [3] 95.7% | [4] 93.7% | [5] 102% | [6] 93.4% | [7] 91.5% | [8] 99.4% | [9] 103% | [10] 115%

CCN(CC)CCOc1ccc(C(=C(c2ccccc2)C2CCCC2)c2ccc(OCCN(CC)CC)cc2)cc1
active: [6] -30.8% | [7] 2.43% | [10] -83.9%
inactive: [1] 16.7% | [2] 12.8% | [3] 59.5% | [4] 50.2% | [5] 17.2% | [8] 37.4% | [9] 62.6%

CCCCc1nc2c(N)nc3ccccc3c2n1Cc1ccc(OC)cc1
inactive: [1] 60.5% | [2] 73.3% | [3] 92.1% | [4] 77.4% | [5] 63.3% | [7] 68.5% | [8] 65.8% | [9] 65.4% | [10] 48.4%
active: [6] -3.74%

C[C@H](Nc1ncnc2ccc(-c3cnc(Cl)c(NS(C)(=O)=O)c3)cc12)c1ccccc1
active: [1] -5.76% | [2] 1.56% | [3] -31.1% | [4] -16.3% | [5] 4.11% | [6] -11.7% | [7] -48.8% | [8] -49.8% | [9] -6.23% | [10] -93.2%

COc1ccc(/C=N/NC(=O)c2c(N)nn(C)c2Nc2ccccc2)cc1Oc1ccccc1
inactive: [1] 90.4% | [2] 91.9% | [3] 89.4% | [4] 96.5% | [5] 102% | [6] 51.3% | [7] 93.8% | [8] 89.1% | [9] 101% | [10] 117%

O=S(=O)(Oc1ccc(-c2cn3ccoc3n2)cc1)C1CCCCC1
inactive: [1] 102% | [2] 86.7% | [3] 101% | [4] 105% | [5] 100% | [6] 99.9% | [7] 87.9% | [8] 99.4% | [9] 100% | [10] 103%

Cn1cc(-c2cc3ncnc(Nc4ccc(NC(=O)Nc5cc(C(C)(C)C)on5)cc4)c3s2)cn1
inactive: [1] 29.4% | [2] 30.7% | [3] 57.4% | [4] 62.7% | [5] 42.6% | [6] 22.5% | [7] 32.5% | [8] 31.6% | [10] 12.9%
active: [9] 3.44%

OCC(Nc1ncnc2ccc(-c3cnc4cnccn34)cc12)c1ccccc1 (stereo not given)
inactive: [1] 57.8% | [2] 67.5% | [3] 40% | [4] 79.8% | [5] 89.4% | [6] 59.3% | [7] 43.5% | [8] 74.2% | [9] 64.4% | [10] 98.2%

Cn1cc(-c2nc(N)nnc2-c2c[nH]c3ccc(Br)cc23)c2cc(F)ccc21
inactive: [1] 93.3% | [2] 96.6% | [3] 86.1% | [4] 103% | [5] 97.7% | [6] 98.7% | [7] 89.1% | [8] 103% | [9] 98.3% | [10] 103%

CC(=O)OC[C@@]12Oc3c(cccc3-c3ccc(O)c4c3O[C@]3(COC(C)=O)C(=C4O)C(=O)C[C@H](C)[C@@H]3OC(C)=O)C(O)=C1C(=O)C[C@H](C)[C@@H]2OC(C)=O
active: [1] 2.54% | [4] 8.14% | [6] -25.2% | [7] -7.22% | [10] -3.3%
inactive: [2] 25.9% | [3] 33.1% | [5] 10.3% | [8] 19.4% | [9] 27.7%

COC(=O)c1ccc(NC2=C(Cl)C(=O)c3nc(C)ccc3C2=O)cc1
inactive: [1] 54.8% | [2] 81.3% | [3] 101% | [4] 96.8% | [5] 92.3% | [6] 142% | [7] 59.6% | [8] 94.1% | [9] 85.7% | [10] 111%

O=C(/C=C/c1csc(Br)n1)NO
inactive: [1] 38.4% | [2] 82.9% | [3] 33.1% | [4] 35.5% | [5] 25.7% | [8] 23.5% | [9] 52.3% | [10] 11.6%
active: [6] -2.53% | [7] 7.37%

Cc1ccc2c(n1)C(=O)C(Cl)=C(Nc1cc(C(F)(F)F)cc(C(F)(F)F)c1)C2=O
inactive: [1] 86% | [2] 84.3% | [3] 105% | [4] 118% | [5] 95.9% | [6] 92.4% | [7] 37.4% | [8] 101% | [9] 80.3% | [10] 92.5%

N#Cc1c(-c2cccs2)cc(-c2cnccn2)nc1SCC(=O)N/N=C/c1ccccc1
inactive: [1] 40.8% | [2] 50.8% | [3] 63.5% | [4] 31.1% | [5] 17% | [6] 42.3% | [7] 67.3% | [8] 46.8% | [9] 17.9% | [10] 66.2%

C#CCn1cc(/C=N/Nc2nc(-c3ccc(Br)cc3)cs2)c2ccccc21
inactive: [1] 86.7% | [2] 94.7% | [3] 93.6% | [4] 97.5% | [5] 97.3% | [6] 88.9% | [7] 88.9% | [8] 97% | [9] 105% | [10] 115%

CC1CC(=O)C2=C(C1)Nc1ccc(Br)cc1CC2c1c[nH]c2ccc(Br)cc12 (stereo not given)
inactive: [1] 66.8% | [2] 65.5% | [3] 70.9% | [4] 65.2% | [5] 34.5% | [6] 76.6% | [7] 18.4% | [8] 42.3% | [9] 51.2% | [10] 66.2%

CCN(CC)CCOc1ccc(C(=C(C)Cc2ccc(OC)cc2)c2ccc(OCCN(CC)CC)cc2)cc1
active: [10] -78.2%
inactive: [1] 82.6% | [2] 81.3% | [3] 81.5% | [4] 62.6% | [5] 38.4% | [6] 19.9% | [7] 76.8% | [8] 52.6% | [9] 60.5%

CCC(=C(c1ccc(OCCN(C)C)cc1)c1ccc(OCCN(C)C)cc1)c1ccc(Cl)cc1
inactive: [1] 21.9% | [2] 21.7%
active: [3] 5.04% | [4] -65.7% | [5] -64.8% | [6] -5.13% | [7] -48.3% | [8] -72.3% | [9] -80.7% | [10] -67.3%

CC(C)C(/C=C/c1[nH]ncc1-c1cc(Cl)ccc1O)N1CCOCC1 (stereo not given)
inactive: [1] 96.7% | [2] 85.2% | [3] 88.7% | [4] 92.3% | [5] 105% | [6] 88.4% | [7] 95.8% | [8] 96.7% | [9] 101% | [10] 109%

CCCCN1C(=O)/C(=c2\sc3n(c2=O)C2C(NN=3)N(CC)C(=O)N2CC)c2cccc(C)c21 (stereo not given)
inactive: [1] 49.7% | [2] 36.6% | [3] 52.7% | [4] 46.8% | [5] 18.8% | [6] 71.1% | [7] 39.4% | [8] 57.1% | [9] 63.3% | [10] 24.6%

CCc1cc2c(cc1Cl)nc1c(=O)[nH]c(=O)nc-1n2CCOCC(C)C
inactive: [1] 67.7% | [2] 39.4% | [3] 54.9% | [4] 100% | [5] 49.3% | [6] 126% | [7] 55.6% | [8] 67.1% | [9] 70.3% | [10] 21.3%

Nn1c(=O)n(-c2cccc(C(F)(F)F)c2)c(=O)c2cc(-c3ccc(F)cc3F)ccc21
inactive: [2] 16.5% | [9] 45.7% | [10] 65.2%
active: [1] -6.15% | [3] 5.15% | [4] 2.28% | [5] 6.49% | [6] -35.6% | [7] -2.03% | [8] 5.13%

Brc1cc(-c2cc(-c3ccc4c(c3)OC=CO4)[nH]n2)cs1
inactive: [1] 79.3% | [2] 92% | [3] 91.4% | [4] 84.7% | [5] 97.8% | [6] 101% | [7] 81.3% | [8] 93.9% | [9] 106% | [10] 98.5%

CC(=O)c1cc(C(=O)N2c3ccccc3Sc3ccccc32)n2c1ccc1ccccc12
inactive: [1] 79.1% | [2] 60.4% | [3] 89.9% | [4] 56% | [5] 37.9% | [6] 85.2% | [8] 59% | [9] 60.6% | [10] 40%
active: [7] -1.14%

Cc1ccc(S(=O)(=O)NCCCNc2nc(Nc3ccc(N4CCN(C)CC4)cc3)nc3ccsc23)cc1
inactive: [1] 75.6% | [2] 117% | [3] 52.7% | [4] 97.1% | [5] 18.5% | [6] 49.6% | [8] 37.1%
active: [7] -5.6% | [9] -26.7% | [10] -32.9%

CC[C@]12C=CCN3CC[C@]4(C(=C(C(=O)OC)C1)Nc1cc5c(cc14)[C@@H]1[C@H](O5)[C@@H](O)[C@@]4(CC)CC(C(=O)OC)=C5Nc6cc(O)ccc6[C@@]56CCN1C46)C32 (stereo not given in full)
inactive: [4] 16.6% | [5] 10.3% | [6] 35.5% | [8] 20.2%
active: [1] -40.9% | [2] -1.32% | [3] 0.163% | [7] -22.8% | [9] 6.94% | [10] -48%
